# Assay outcomes as filed in PubChem BioAssay.
# Most compounds without a hit are left out; they make up all but 3.2% or so of the library.
# Mtb FBA inh: Mtb fructose-bisphosphate aldolase inhibition. P9WQA3. purified M. tuberculosis FBA, fluorescence read-out. inhibition, % at 1 µM. 360,000 tested, 2.3% active. AID 588726; in the data active = inhibition above about 27%;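 also: 0% = vehicle and 100% = reference inhibitor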
# Yp Topo-I inh: Y. pestis Topo-I inhibition via cleavage products; Y. pestis Topo-I cleavage product accumulation, plate reader; activity, % at 10 µM; 360,000 tested, 0.064% active; in the data active = activity above about 50%, passing the limit was not always enough; inconclusive = no clear call, values can overlap the other calls
# GDH-TPI counter: counter-screen for M. tuberculosis FBA inhibitors: GDH-TPI coupled enzymes; GDH-TPI coupled enzyme counterscreen, NADH absorbance; inhibition, % at 4.8 µM; 360,000 tested, 1.2% active; in the data active = inhibition above about 30%;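 also: 0% = DMSO wells and 100% = wells lacking the enzyme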
# PrPC surface inh: inhibitors of human cell surface prion protein PrPC | P04156 | TR-FRET read-out | inhibition, % at 13.8 µM | 370,000 tested, 0.43% active; in the data active = inhibition above about 24%; also: 0% = median of the test wells and 100% = reference compound wells
# TcdB inh: blocks C. difficile toxin B glycohydrolase activity | P18177 | 350,000 tested, 0.24% active | inhibition, % at 9.99 µM | AID 652162 | TcdB glycohydrolase enzymatic assay, plate reader; in the data active = inhibition above about 10%
# Starred values were filed as active, the others as inactive; u = inconclusive; x = no result shown; + = active, no number.
SMILES,Mtb FBA inh,Yp Topo-I inh,GDH-TPI counter,PrPC surface inh,TcdB inh
COc1cccc(CN2CCC3(CC2)CN(S(C)(=O)=O)[C@H](CO)c2[nH]c4cc(OC)ccc4c23)c1,x,x,x,x,3.8
CN(C(=O)COC(=O)c1cnc(Cl)c(Cl)c1)C1CCS(=O)(=O)C1 (stereo unspecified),-2.3,0.2,-6.7,6.1,-4.4
CC1(C)SC(=S)N(/N=C/c2ccccc2)C1N(O)C(=O)Nc1ccc([N+](=O)[O-])cc1 (stereo unspecified),-3.3,-12.0,42.1*,-10.2,x
CCOCCCn1c(=O)c2ccccc2n2c(=S)[nH]nc12,2.7,5.0,-3.4,8.3,25.1*
Cc1ccc2nc(N(CCN(C)C)C(=O)/C=C/c3cccs3)sc2c1,4.0,-2.2,22.3,7.3,-0.4
CCOC(=O)c1nc2sc3c(c2c(=O)n1C(C)C(=O)OCC)CCCC3 (stereo unspecified),134.5*,27.4,11.0,-2.1,1.7
Cc1ccc(-n2c(C)cc(/C=N/NC(=O)c3ccc(CN4CCOCC4)cc3)c2C)cc1,1.2,10.5,21.2,-2.6,x
N#C/C(=C\c1ccc(OCC(N)=O)cc1)C(=O)NC1CC1,-4.1,4.1,45.4*,-4.3,0.6
O=c1oc2ccc3ccccc3c2c2c1SC(C(F)(F)F)C2 (stereo unspecified),17.7,0.6,2.2,x,x
CC(=O)OCC1OC(c2ccccc2)C(OC(C)=O)C(OC(C)=O)C1OC(C)=O (stereo unspecified),-0.5,-2.3,-4.0,-0.1,x
COc1cc2c(cc1OC)-c1cc3ccc4c(c3c[n+]1CC2)OCO4,-0.6,-11.4,35.3*,-39.3,0.0
O=C(Nc1cccc(C(F)(F)F)c1)c1cccc2c(-c3cccnc3)coc12,-1.6,12.5,-5.4,x,x
NS(=O)(=O)c1ccc(N2N=C(c3ccccc3)CC2c2ccccc2Br)cc1 (stereo unspecified),+,36.2,20.8,-7.7,0.9
Cc1c(N=C2SCC(=O)N2c2c(C)n(C)n(-c3ccccc3)c2=O)c(=O)n(-c2ccccc2)n1C,2.0,8.9,-1.9,-4.1,x
C[C@@H]1CCCCO[C@H](CN(C)C(=O)NC2CCCCC2)[C@H](C)CN([C@@H](C)CO)C(=O)c2cc(NC(=O)CCCN(C)C)ccc2O1,x,x,x,x,-0.7
CCOC(=O)c1ccc(-n2c(CN3CCC(O)CC3)nc3ccc([N+](=O)[O-])cc3c2=O)cc1,-0.2,-11.9,45.5*,-22.2,1.6
CCCC(=O)Nc1cccc(Oc2ccc3c(c2)C(=O)NC3=O)c1,0.9,-2.4,9.4,-1.9,0.8
CN1CCN(C(=O)C[C@@H]2CC[C@@H]3[C@H](COC[C@H](O)CN3C(=O)C3CCOCC3)O2)CC1,x,x,x,x,-6.2
COc1ccc(S(=O)(=O)Nc2ccc3c(c2)CC(=O)N([C@@H](C)CO)C[C@H](C)[C@@H](CN(C)Cc2ccc(Cl)c(Cl)c2)O3)cc1,x,x,x,x,-1.8
CCC(=O)N1C[C@H](C)[C@@H](OC)CN(C)C(=O)c2cc(NC(=O)C3CCOCC3)ccc2OC[C@@H]1C,x,x,x,x,0.5
COc1ccc2c(Cl)c(C(=O)NN)sc2c1,1.1,6.5,20.7,9.0,-1.9
COc1ccccc1Oc1c(C)oc2c(CN(C)C)c(O)ccc2c1=O,+,-7.9,23.3,-3.5,0.1
Cc1noc(C)c1S(=O)(=O)Nc1cccc2c1O[C@H](CN(C)Cc1ccc(Oc3ccccc3)cc1)[C@H](C)CN([C@H](C)CO)C2=O,x,x,x,x,0.1
Nc1nn(-c2ccccc2)nc1C(=O)OCc1ccccc1F,135.2*,-6.6,3.8,x,x
CCC(=O)N(C)C[C@@H]1Oc2cc(C#CC3CC3)ccc2S(=O)(=O)N([C@H](C)CO)C[C@H]1C,x,x,x,x,1.3
SMILES,Mtb FBA inh,Yp Topo-I inh,GDH-TPI counter,PrPC surface inh,TcdB inh
Cc1ccc(Nc2cc(-c3ccccc3)nc3ncnn23)cc1,-19.8,4.5,1.5,11.6,-8.1
O=c1[nH]c(=O)c2nc(-c3ccc(Cl)cc3)cnc2[nH]1,+,6.3,8.7,-9.2,-0.1
COc1ccc(C2CC(c3ccc(Cl)cc3)=NN2c2ccc(S(N)(=O)=O)cc2)cc1 (stereo unspecified),+,29.9,6.2,-7.1,1.7
O=C(C[C@@H]1C=C[C@@H](NC(=O)c2cccnc2)[C@@H](CO)O1)NCc1ccc(Cl)c(Cl)c1,x,x,x,x,-1.0
O=C(N/N=C/C(Br)=C/c1ccccc1)C1CC1,-1.2,7.2,20.8,4.9,3.1
NS(=O)(=O)c1ccc(N2N=C(c3ccccc3)CC2c2cccc(F)c2)cc1 (stereo unspecified),+,11.2,15.2,4.2,0.4
COc1ccc(OC)c2sc(N(CCN(C)C)C(=O)/C=C/c3cccs3)nc12,3.9,4.1,33.0*,-5.3,2.5
COC(=O)Cc1cc(=O)oc2cc(OC)ccc12,118.5*,10.0,14.6,-0.8,0.7
CCN(CC)S(=O)(=O)c1ccc2nc(NC(=O)c3ccco3)sc2c1,22.7,-14.5,19.0,5.0,0.4
CCNC(=O)[C@@H]1[C@@H](CO)[C@@H]2Cn3c(ccc(C4=CCCC4)c3=O)[C@H]1N2C(=O)C1CC1,x,x,x,x,-0.5
C[C@H](CO)N1C[C@H](C)[C@@H](CN(C)CC2CCCC2)Oc2ncc(C#C[C@@H](C)O)cc2C1=O,x,x,x,x,0.0
O=C(COC(=O)c1ccc(O)cc1)Nc1ccc(Cl)cc1C(=O)c1ccccc1,-2.8,10.3,0.0,5.0,0.7
CCOC(=O)C(=CNc1ccc(C(F)(F)F)cc1Cl)C(=O)OCC,1.0,-2.8,36.0*,-5.9,0.5
CO[C@@H]1CN(C)C(=O)c2ccc(NC(=O)CC(F)(F)F)cc2OC[C@H](C)NC[C@H]1C,x,x,x,x,-3.1
CC(=O)Nc1cccc2cc(O)ccc12,-1.1,-8.3,10.6,-3.3,21.9*
N#Cc1nc(-c2ccco2)oc1N1CCN(Cc2ccccc2)CC1,5.8,-2.5,12.8,-17.7,x
COc1cccc(-c2nnc(NC(=O)c3cccs3)s2)c1,1.8,-2.5,35.4*,2.8,0.0
COc1ccc(C(=O)Cc2ccc3c(c2)OCO3)c(O)c1,0.6,-1.6,6.4,-3.4,x
CCN1CCSc2ccc(C(=O)NCc3ccccc3C)cc21,129.2*,19.3,12.0,9.5,-0.4
CCOC(=O)CN1N=C(/C=C/c2ccc(OC)cc2)CCC1=O,1.1,7.6,37.9*,-8.5,x
CCS(=O)(=O)NCC[C@@H]1CC[C@@H](NS(=O)(=O)c2cccc(F)c2)[C@@H](CO)O1,x,x,x,x,-0.5
COc1ccccc1NS(=O)(=O)c1cccc(C(=O)N/N=C/c2ccc(C)o2)c1,-1.1,7.2,40.5*,-0.7,1.2
CCOC(=O)C(C)N1N=C(/C=C/c2ccc(OC)cc2)CCC1=O (stereo unspecified),0.6,14.3,41.8*,-2.5,x
Cc1c(CNC(=O)c2c([N+](=O)[O-])cnn2C)cnn1C,-0.6,0.6,0.0,-0.6,23.7*
O=c1c2c3nc4ccccc4nc3n(CCN3CCOCC3)c2ncn1CCN1CCOCC1,21.8,3.4,34.3*,-34.5,-0.1
Cn1c(=O)c2c(ncn2CC(=O)N/N=C/C=C/c2ccco2)n(C)c1=O,-2.5,1.6,32.1*,1.8,0.3
O=[N+]([O-])c1ccc(O)c(C2=NNC(c3ccccc3F)C2)c1 (stereo unspecified),8.3,4.7,36.4*,-19.7,-0.2
